# SARS PLpro yeast: blocks SARS-CoV papain-like protease in a yeast assay. AID 485353. Potency, µM (series often up to 32.9 µM), without a hit: at the top dose activity, positive = growth rescue, hits mostly activators. hit rate 0.19% among 330,000. S. cerevisiae expressing SARS-CoV PLpro, growth rescue; calls by dose curve; further: 0% is about no effect; nearly all actives have a fitted effect of over 55% in size
# Pf growth 96h: inhibits malaria parasite growth, 96 h; hit rate 6.9% among 320,000; AID 504834; P. falciparum luciferase reporter growth, 96 h; Potency, µM (doses to about 28.7 µM), without a hit: top-dose activity change, negative = inhibition, usual class: inhibitors; further: on the % scale 0 is the no-effect control and ±100 the full control effect
#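 Parasite growth measured via integrated firefly luciferase reporter in P. falciparum. Infected erythrocytes at 2% hematocrit, 0.05% parasitemia final were treated 96 hours at 37 C under 5% CO2, and luminescence was read.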
# NS1 function inh: blocks influenza NS1 protein function; hit rate 0.4% among 270,000; Potency, µM (titrated, usually from 46.1 µM), for the others: at the top dose activity, positive = more growth; calls by dose curve; further: actives are rising curves; nearly all actives have a fitted effect of over 50% in size
#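 Compounds were scored for reversing the slow growth caused by influenza A NS1 in S. cerevisiae, measured by optical density at 600 nm. Assay medium contained 2% galactose at pH 6.0; NS1-free yeast of the same strain were the positive control.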
# Pf growth 48h: P. falciparum growth inhibition at 48 hours (one generation); P. falciparum luciferase growth in erythrocytes, 48 h; Potency, µM (highest dose often 28.7 µM), for the others: at the top dose activity change, negative = inhibition, most hits filed as inhibitors; hit rate 5.9% among 310,000; AID 504832; further: on the % scale 0 is the no-effect control and ±100 the full control effect
#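 Here the parasites carry a stable luciferase gene and grow inside erythrocytes in Albumax-based RPMI medium with compound for one erythrocytic cycle. Activity is scored as loss of luminescent signal.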
# Numbers without * were called inactive; ? = inconclusive; nt = not tested or not shown; [ ] = another dose, or the depositor's remark. Most compounds without a hit are left out; they make up all but 10% or so of the library. Unless noted, the call rests on the fitted dose curve; in most records, active means well fitted inhibition curve with a large enough effect; inconclusive means small, poorly fitted or top-dose-only effect, or another doubt; inactive means no such curve, though single readings can be large or run the other way. Potency means the concentration at half of the fitted maximal effect.
SMILES,SARS PLpro yeast,Pf growth 96h,NS1 function inh,Pf growth 48h
CCOc1cc(/C=N/NC(=O)c2ccccc2-n2cccc2)ccc1O,0.9%,1.5%,nt,11.5%
Cc1nc(Sc2ccc(Br)cc2)c(C#N)c(C)c1[N+](=O)[O-],-1.1%,9.28µM*,-2.8%,?
O=C(O)CSCC(=O)Nc1ccccc1SCCS(=O)(=O)c1ccc(Cl)cc1,-0.1%,-6.5%,2.1%,2.8%
CN(C)S(=O)(=O)c1ccc(/C(O)=C2/C(=O)C(=O)N(Cc3cccnc3)C2c2cccs2)cc1 (configuration not stated),0.4%,1.8%,14.7%,11.5%
COC(=O)c1cc(NC(=S)NC(=O)c2ccccc2)ccc1N1CCOCC1,?,0.8%,-15.9%,86.0%
Cc1ccc(-c2cccc(C(=O)NCc3ccccc3)n2)c2ccccc12,7.4%,13.1µM*,-18.4%,?
Cc1ccc(C(=O)CSc2nnc(COc3cccc4cccnc34)o2)cc1,-8.7%,3.29µM*,-43.8%,?
CN1C[C@@H]2C(c3ccc(C(F)(F)F)cc3)C3(c4cccnc4)CC2(C3)[C@H]1c1ccccc1 (some centres not stated),0.6%,2.94µM*,-17.4%,2.33µM*
NC(=O)Cn1c(=O)n(C2CCCCC2)c(=O)c2c3c(sc21)CCCCC3,4.3%,2.33µM*,6.5%,?
NS(=O)(=O)c1ccc(Nc2nc(-c3ccc(O)cc3)cs2)cc1,1.3%,20.2%,?,-2.5%
Cc1cc(N/N=C/c2ccc(F)cc2)nc(NCc2ccccc2)n1,-1.6%,?,-44.8%,0.415µM*
Cc1ccc(C2C3=C(CC(C)(C)CC3=O)N=C3c4ccccc4C(=O)C32)cc1 (configuration not stated),-14.5%,16.8%,?,8.28µM*
CC(c1nc2ccccc2c(=O)[nH]1)N(C)c1ccc2ccccc2c1 (configuration not stated),11.7%,14.7µM*,19.9%,6.57µM*
COc1ccc(S(=O)(=O)N(C)CC(=O)NCCCn2ccnc2)cc1Cl,3.3%,29.9%,9.0%,4.7%
CCOc1ccc(C(CC(=O)O)NC(=O)c2cccs2)cc1 (configuration not stated),16.9%,?,35.7%,-23.4%
COc1ccccc1CC(=O)Nc1ccc2[nH]ncc2c1,-2.2%,-4.7%,-5.5%,10.4µM*
Nc1c2c(nc3ccn(-c4ccccc4)c(=O)c13)CCCCC2,10.6%,16.5µM*,-3.4%,?
CCOC(=O)c1c(S(=O)(=O)N2CCCC2)c(C)n(C)c1C,-1.9%,11.7µM*,-4.1%,13.0%
NC(=O)c1cc(S(=O)(=O)Nc2ccccc2)cs1,0.4%,26.9%,-0.4%,6.6%
O=C1CSC(c2cccnc2)N1c1ccccc1 (configuration not stated),0.6%,-4.9%,5.6%,134.6%
CCC(=O)Nc1nc(C)c(-c2csc(Nc3ccc(S(=O)(=O)Nc4cc(C)on4)cc3)n2)s1,3.8%,22.6%,19.0%,nt
COc1ccccc1[C@@H]1C(c2ccccc2)=NN(c2ccc(Br)cc2)[C@H]1C(=O)N1CCOC1=O,17.3%,nt,nt,nt
CN(CC(=O)Nc1ccc(F)c(F)c1F)C(=O)C1CCN(C(=O)Nc2ccccc2)CC1,10.6%,-5.4%,nt,?
COc1ccccc1NC(=S)NCCc1ccc(OC)c(OC)c1,-0.7%,4.65µM*,-5.8%,2.62µM*
Cc1ccc(N(C(=O)Cc2cccs2)C(C(=O)NC2CCCCC2)c2ccccn2)cc1C (configuration not stated),-26.3%,4.15µM*,-24.5%,0.0%
SMILES,SARS PLpro yeast,Pf growth 96h,NS1 function inh,Pf growth 48h
COc1ccc(C(=O)CC(Nc2ccc([N+](=O)[O-])cc2)c2ccc(Cl)cc2)cc1 (configuration not stated),-9.8%,9.28µM*,5.2%,3.29µM*
COc1ccc(C(CNC(=O)c2cc(S(=O)(=O)N3CCN(c4ccccc4)CC3)ccc2Cl)N(C)C)cc1 (configuration not stated),-0.7%,nt,nt,nt
CN(CC(=O)Nc1cccc(F)c1)CC(=O)N(C)CC(=O)Nc1ccccc1Br,-5.7%,?,nt,-25.6%
COc1cc(C(=O)N2CCN(C/C=C/c3ccccc3)CC2)cc(OC)c1OC,17.5%,?,1.3%,?
COCCNC(=O)CN(C(=O)Cn1nnc2ccccc21)c1ccc(F)c(Cl)c1,11.5%,10.4µM*,2.7%,17.5%
CCN(CC)C(=O)CSc1nc2ccccc2c(=O)n1-c1cccc(OC)c1,-2.3%,nt,-1.6%,?
CCOC(=O)C1=C(CNCCc2ccc(Cl)cc2)NC(=O)NC1c1ccc2c(c1)OCO2 (configuration not stated),-1.7%,nt,?,7.38µM*
CCOc1ccccc1N1CCN(CC(=O)Nc2ccccc2C(=O)NC2CC2)CC1,-2.0%,?,nt,9.28µM*
O=C(NC1CCCCC1)C(c1ccc(F)cc1)N(C(=O)c1cccs1)c1ccc2c(c1)OCO2 (configuration not stated),-1.8%,20.1%,-3.4%,-0.9%
CCOC(=O)C(CO)(NC(C)=O)C(=O)OCC,?,0.928µM*,-3.3%,4.6%
CCn1c2ccccc2c2nc3cc(OC)c(OC)cc3nc21,-30.1%,3.29µM*,-15.9%,30.1%
CCCn1c(=S)[nH]c2cc(OC)c(OC)cc2c1=O,nt,-18.2%,-10.5%,-16.6%
C#CCN(C(=O)CC1C(=O)NCCN1C/C=C/c1ccccc1)C1CCCCC1 (configuration not stated),0.3%,4.65µM*,-4.0%,-2.7%
O=C(CCl)Nc1cccc(S(=O)(=O)N2CCCCCC2)c1,29.0%,5.22µM*,-17.9%,6.57µM*
CC(=O)c1ccc(N2CCN(S(=O)(=O)c3ccc(-c4cnc(C5CC5)o4)cc3)CC2)cc1,-1.1%,?,6.1%,?
O=C(CNC(=S)N(Cc1ccccc1Cl)C1CCCC1)NCCCN1CCOCC1,1.1%,-17.8%,nt,10.4µM*
COc1ccccc1NC(=O)Nc1nc(CC(=O)Nc2cccc(F)c2)cs1,0.0%,2.08µM*,nt,4.15µM*
COc1ccccc1OCCNC(=O)c1cc(C2CC2)nc2c1cnn2C(C)C,-16.5%,10.4µM*,nt,?
COC(=O)C1=C(C)N(C)C(=S)N(C)C1c1cccc(Br)c1 (configuration not stated),19.8%,-1.1%,-4.1%,?
Cc1ccc(Nc2ncnc(N)n2)cc1C,-0.3%,4.15µM*,3.3%,-43.8%

# Screening results: PubChem BioAssay, National Center for Advancing Translational Sciences (NCATS)
